Test results published in PubChem BioAssay (NCI).
Compounds without any hit were thinned out: in the full panel of roughly 83,000, 20% have a hit.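 Negative percent growth values reflect cell death: -40 means 40% of the cells present at the start died, and -100 means all died.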 Values without a mark were called inactive. Calls of active or inactive are those of the source. The calls were made as follows: active = growth percent below 10; inactive = the rest.

How the values were obtained:
Test in all cases: NCI-60 one-dose screen, 48 h (100 = growth as untreated, 0 = no growth, -100 = all killed)
NCI-H23 lung = details: 10 µM
HOP-92 NSCLC = details: 10 µM
COLO 205 colon = details: 10 µM
K-562 leukemia = details: 10 µM
RXF 393 renal = details: 10 µM
U251 CNS = details: 10 µM
SK-MEL-28 melanoma = details: 10 µM
EKVX NSCLC = details: 10 µM
UO-31 renal = details: 10 µM
CCRF-CEM leukemia = details: 10 µM
MOLT-4 leukemia = details: 10 µM
SR leukemia = details: 10 µM
IGROV1 ovarian = details: 10 µM
MDA-MB-468 breast = details: 10 µM unless noted
NCI-H226 lung = details: 10 µM
MDA-MB-231 breast = details: 10 µM
LOX IMVI melanoma = details: 10 µM
HS 578T breast = details: 10 µM
SW-620 colon = details: 10 µM
SNB-19 CNS = details: 10 µM

| Compound | growth (NCI-H23 lung) | growth (HOP-92 NSCLC) | growth (COLO 205 colon) | growth (K-562 leukemia) | growth (RXF 393 renal) | growth (U251 CNS) | growth (SK-MEL-28 melanoma) | growth (EKVX NSCLC) | growth (UO-31 renal) | growth (CCRF-CEM leukemia) | growth (MOLT-4 leukemia) | growth (SR leukemia) | growth (IGROV1 ovarian) | growth (MDA-MB-468 breast) | growth (NCI-H226 lung) | growth (MDA-MB-231 breast) | growth (LOX IMVI melanoma) | growth (HS 578T breast) | growth (SW-620 colon) | growth (SNB-19 CNS) |
| --- | --- | --- | --- | --- | --- | --- | --- | --- | --- | --- | --- | --- | --- | --- | --- | --- | --- | --- | --- | --- |
| O=C(/C=C/c1ccco1)c1nc2ccccc2n1Cc1ccc(F)cc1 | 65.2% | 40.2% | 81.9% | 20.7% | 33.3% | 40.9% | 81.8% | 58.9% | 46.8% | 21.4% | 6.46% (active) | 23.6% | 52.5% | 24% |  |  |  |  |  |  |
| CCOC(=O)C1=C(Nc2ccccc2)C(=O)OC12C(=O)Nc1ccccc12 (centres undefined) |  | 101% |  | 95.5% | 119% | 109% | 107% |  | 73.2% | 93.9% | 108% | 97.3% | 102% | 129% | 115% | 104% | 94.3% | 106% | 97.1% |  |
| COCCOCCOCCOc1ccc(-n2cc(-c3ccc(O[C@H]4O[C@@H]5OC6(C)CC[C@H]7[C@H](C)CC[C@@H]([C@H]4C)[C@@]57OO6)cc3)nn2)cc1 |  | 83.2% | -11.4% (active) | 28.6% | 69.4% |  | 44.6% | 26.7% | 11.5% | 53.7% | 21.2% | 33.8% | 50.2% | 13.3% | 79.7% | 79.9% | 36.1% | 43.9% | 27.7% | 64% |
| CC1=C(C=O)C2=C(C)C3(CC3)[C@@](C)(O)C(=O)C2=C1 | 10.3% | 18.5% | 30.4% |  | -68.8% (active) | -43.9% (active) | 23.3% |  | 11.2% | 18% |  |  |  |  |  | -43.4% (active) | -76.1% (active) | 36.3% | -15.8% (active) |  |
| O=C(/C=C/c1ccccc1)c1nc2ccccc2n1Cc1ccc(F)cc1 |  | -28.4% (active) | -43.4% (active) | -8.55% (active) | -89.3% (active) |  | -26.4% (active) | -60.5% (active) | -78.5% (active) | -23.7% (active) | -4.66% (active) | -16.4% (active) | -32.9% (active) | -90.3% (active) | -48.5% (active) |  |  |  |  | -47.9% (active) |
